Test results as given in PubChem BioAssay AID1159580 (chemical genetic matrix, 2015).
Hit rate of the full screen: of about 5,500 compounds, about 2,000 (36%) were called active. Another 18% or so got no clear call; they are omitted. Cut-off read from the data, not from the text of the source: active = normalized growth mostly below about 0.91 (no sharp cut-off); inconclusive = no clear call, values can overlap the other calls; inactive = mostly above about 0.92. The list shows a part of the results.

Test: chemical genetic growth profiling, strain panel (AID 1159580);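 note: tested at 20 µM; growth read once vehicle control cultures reached saturation at 30 °C; 1 = growth at the plate median or of vehicle wells; lower values mean less growth of the strain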
Details: S. cerevisiae deletion strains, growth OD
[1] = locus YDL101C, strain DUN1, hits give low values
[2] = locus YHR030C, strain SLT2, hits give low values

Measured: normalized growth

CSC(=Nc1ccc(C(C)C)cc1)NC#N
inactive: locus YAL013W, strain DEP1, hits give low values 0.993 | locus YBR229C, strain ROT2, hits give low values 0.978 | [1] 1.02 | locus YDR150W, strain NUM1, hits give low values 0.916 | locus YEL061C, strain CIN8, hits give low values 1 | locus YGR078C, strain PAC10, hits give low values 0.98 | [2] 0.88 | locus YHR087W, strain rtc3, hits give low values 0.97 | locus YJL187C, strain SWE1, hits give low values 0.981 | locus YJR043C, strain POL32, hits give low values 0.982 | locus YJR075W, strain HOC1, hits give low values 0.936 | locus YLR039C, strain RIC1, hits give low values 0.971 | locus YLR058C, strain SHM2 (second series), hits give low values 0.955 | locus YLR085C, strain ARP6, hits give low values 0.86 | locus YLR262C, strain YPT6, hits give low values 0.943 | locus YML094W, strain GIM5, hits give low values 1.04 | locus YMR219W, strain ESC1, hits give low values 0.97 | locus YMR263W, strain SAP30, hits give low values 0.978 | locus YNL128W, strain TEP1, hits give low values 0.965 | locus YNL153C, strain GIM3, hits give low values 1 | locus YNL298W, strain CLA4 (second series), hits give low values 0.947 | locus YNL322C, strain KRE1, hits give low values 0.986 | locus YNR030W, strain Alg12, hits give low values 0.988 | locus YOL006C, strain TOP1, hits give low values 0.839 | locus YPL055C, strain LGE1, hits give low values 0.985 | locus YPL241C, strain CIN2, hits give low values 0.908 | locus YPR135W, strain CTF4, hits give low values 0.855

Nc1ccc(N2CCN(c3ccc(C(F)(F)F)cn3)CC2)nc1
inactive: locus YAR019C, strain CDC15, hits give low values 0.974 | locus YBL105C, strain PKC1, hits give low values 0.984 | locus YBR135W, strain CKS1, hits give low values 0.969 | locus YBR136W, strain MEC1, hits give low values 0.983 | locus YBR160W, strain CDC28, hits give low values 0.964 | locus YDL017W, strain CDC7, hits give low values 0.98 | locus YDL028C, strain MPS1, hits give low values 0.949 | [1] 0.987 | locus YDL108W, strain KIN28, hits give low values 0.966 | locus YDL132W, strain cdc53, hits give low values 0.992 | locus YDL214C, strain PRR2, hits give low values 0.927 | locus YDR052C, strain DBF4, hits give low values 0.988 | locus YDR054C, strain cdc34, hits give low values 0.994 | locus YDR226W, strain ADK1, hits give low values 0.975 | locus YDR477W, strain SNF1, hits give low values 0.862 | locus YER123W, strain YCK3, hits give low values 0.879 | locus YER133W, strain GLC7, hits give low values 0.916 | locus YFL009W, strain cdc4, hits give low values 0.968 | locus YFL029C, strain CAK1, hits give low values 0.971 | locus YFR003C, strain YPI1, hits give low values 0.981 | locus YFR019W, strain FAB1, hits give low values 0.862 | locus YFR028C, strain CDC14, hits give low values 0.982 | locus YGR040W, strain KSS1, hits give low values 0.865 | locus YGR052W, strain FMP48, hits give low values 0.968 | locus YGR092W, strain DBF2, hits give low values 0.722 | locus YHR079C, strain IRE1, hits give low values 0.948 | locus YHR082C, strain KSP1, hits give low values 0.966 | locus YHR205W, strain SCH9, hits give low values 0.986 | locus YIL147C, strain SLN1, hits give low values 0.973 | locus YJL095W, strain BCK1, hits give low values 0.809 | locus YJL128C, strain PBS2, hits give low values 1.02 | locus YJL157C, strain FAR1, hits give low values 0.921 | locus YJR016C, strain ILV3, hits give low values 0.976 | locus YJR066W, strain TOR1 (second series), hits give low values 0.775 | locus YJR066W, strain TOR1, hits give low values 0.879 | locus YKL048C, strain ELM1, hits give low values 1.03 | locus YKL067W, strain YNK1, hits give low values 0.91 | locus YKL101W, strain HSL1, hits give low values 0.98 | locus YKL193C, strain SDS22, hits give low values 0.983 | locus YKL203C, strain TOR2, hits give low values 0.976 | locus YLR113W, strain HOG1, hits give low values 0.991 | locus YLR133W, strain CKI1, hits give low values 0.96 | locus YLR403W, strain SFP1, hits give low values 0.9 | locus YML070W, strain DAK1, hits give low values 0.917 | locus YMR001C, strain CDC5, hits give low values 0.977 | locus YMR205C, strain PFK2 (second series), hits give low values 0.952 | locus YMR277W, strain FCP1, hits give low values 0.952 | locus YNL006W, strain LST8, hits give low values 0.967 | locus YNL020C, strain ARK1, hits give low values 0.95 | locus YNL161W, strain CBK1, hits give low values 0.991 | locus YNL183C, strain NPR1, hits give low values 1.01 | locus YNL207W, strain RIO2, hits give low values 0.959 | locus YNL222W, strain SSU72, hits give low values 0.956 | locus YNL307C, strain MCK1 (second series), hits give low values 0.916 | locus YOL078W, strain AVO1, hits give low values 0.982 | locus YOL136C, strain PFK27, hits give low values 0.928 | locus YOR061W, strain CKA2, hits give low values 0.943 | locus YOR119C, strain RIO1, hits give low values 0.923 | locus YOR231W, strain MKK1, hits give low values 0.904 | locus YOR329C, strain SCD5, hits give low values 0.986 | locus YPL031C, strain PHO85, hits give low values 0.876 | locus YPL153C, strain RAD53, hits give low values 0.835 | locus YPL204W, strain HRR25, hits give low values 0.828 | locus YPL209C, strain IPL1, hits give low values 0.991 | locus YPL256C, strain CLN2, hits give low values 0.983 | locus YPR025C, strain CCL1, hits give low values 0.981 | locus YPR106W, strain ISR1, hits give low values 1.01 | locus YPR111W, strain DBF20, hits give low values 1.02 | strain NNK1, hits give low values 0.984 | strain TSCII, hits give low values 0.97
active: [2] 0.724
